Screens: PubChem, The Scripps Research Institute Molecular Screening Center
NR5A2 inv ag – LRH-1 (NR5A2) inverse agonists, primary screen, cell-based, luminescence, HEK293T, StAR-luciferase reporter; Nuclear receptor subfamily 5 group A member 2 (Homo sapiens), O00482; LRH-1 transfected, 24 h; inhibition, % at 3.6 µM; actives 0.13% (n = 360,000);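 active = inhibition above the mean inhibition of all tested compounds plus 3 SD, cut at about 73% in these data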
SRC1 inh – SRC1 coactivator transcriptional activity inhibitors, primary screen, cell-based, luminescence; Nuclear receptor coactivator 1 (Homo sapiens), Q15788; HEK293 GAL4-SRC1 luciferase reporter; inhibition, % at 3.6 µM; actives 0.12% (n = 360,000);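 active = inhibition above the campaign mean plus 3 SD, with each screening campaign given its own cutoff, cut at about 60% in these data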
GalR3 antag – GalR3 antagonists in HEK293 cells, primary screen, cell-based, fluorescence readout; Galanin receptor type 3 (Homo sapiens), O60755; HEK293 GalR3-CNG cAMP membrane potential fluorescence; galR3 body fused to GalR1 C-terminus; inhibition, % at 3 µM; actives 0.44% (n = 360,000); AID 651719, 2012;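 active = inhibition above the screen-wide average plus 3 SD, cut at about 13% in these data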;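 also: forskolin and galanin both at EC90 stimulate the cells; cAMP rise reported by CNG channel membrane potential dye signal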
Target sequence (O60755 1-299 limits assumed): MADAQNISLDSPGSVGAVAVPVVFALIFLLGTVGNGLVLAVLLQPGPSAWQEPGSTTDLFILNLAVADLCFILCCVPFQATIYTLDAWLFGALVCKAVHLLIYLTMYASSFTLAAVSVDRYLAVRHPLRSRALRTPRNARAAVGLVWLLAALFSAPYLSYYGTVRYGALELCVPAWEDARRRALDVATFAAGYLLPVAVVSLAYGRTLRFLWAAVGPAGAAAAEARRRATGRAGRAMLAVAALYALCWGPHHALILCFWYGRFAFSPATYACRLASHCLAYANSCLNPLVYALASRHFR
NCOA3 inh – SRC3 coactivator transcriptional activity inhibitors, primary screen, cell-based, luminescence | Nuclear receptor coactivator 3 (Homo sapiens), Q9Y6Q9 | HEK293 GAL4-SRC3 luciferase reporter | inhibition, % at 3.6 µM | actives 0.17% (n = 360,000) | AID 588352, 2011;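 active = inhibition above a per-campaign cutoff, the mean of all compounds plus 3 SD, cut at about 60% in these data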;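 also: higher means less SRC3-driven luciferase light from the GAL4 reporter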
NCOA2 inhibitor – inhibition of GAL4-SRC2 driven luciferase reporter, primary screen, SRC2 inhibitor project, cell-based, luminescence; inhibition, % at 9 µM; actives 0.17% (n = 370,000); HEK293 GAL4-SRC2 luciferase reporter; Nuclear receptor coactivator 2 (Homo sapiens), Q15596;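 active = inhibition above the mean inhibition of all tested compounds plus 3 SD, set per campaign, cut at about 52% in these data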
NR2F2 inh – NR2F2 transcriptional activity inhibitors, primary screen, cell-based, luciferase reporter, HEK293T, luminescence; COUP transcription factor 2 (Homo sapiens), P24468; HEK293T NGFI-A luciferase reporter; inhibition, % at 8.6 µM; actives 0.7% (n = 370,000);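 active = inhibition above a per-plate cutoff, mean inhibition of test wells between control levels plus 3 SD, cut at about 38% in these data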;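 also: cells cotransfected with COUP-TFII expression vector driving the NGFI-A reporter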
Target sequence (P24468 whole entry, looked up): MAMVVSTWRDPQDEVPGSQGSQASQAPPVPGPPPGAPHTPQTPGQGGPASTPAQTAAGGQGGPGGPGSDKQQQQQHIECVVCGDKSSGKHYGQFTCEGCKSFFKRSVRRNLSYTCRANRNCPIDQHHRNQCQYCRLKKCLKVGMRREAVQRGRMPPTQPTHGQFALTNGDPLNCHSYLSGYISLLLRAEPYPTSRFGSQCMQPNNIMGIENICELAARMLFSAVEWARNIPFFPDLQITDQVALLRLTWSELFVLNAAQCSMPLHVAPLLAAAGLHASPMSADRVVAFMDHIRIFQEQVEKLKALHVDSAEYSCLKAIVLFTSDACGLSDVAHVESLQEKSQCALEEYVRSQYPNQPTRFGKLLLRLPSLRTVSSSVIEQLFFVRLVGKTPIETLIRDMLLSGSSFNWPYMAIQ
GalR3 conf – GalR3 antagonist hit confirmation, cell-based, fluorescence, triplicate; shares compounds with GalR3 antag; actives 59% (n = 1,600); HEK293 GalR3 CNG cAMP biosensor, membrane potential fluorescence; galR3 fused to GalR1 carboxy tail; challenged with forskolin and galanin at EC90; inhibition, % at 3 µM;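 active = inhibition above the primary screen's cutoff, the mean inhibition of all screened compounds plus 3 SD, cut at about 13% in these data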
CNG parental – nonspecific cAMP agonists in parental HEK-CNG cells, counter-screen for GalR3 antagonist project, cell-based, fluorescence, high throughput; shares compounds with GalR3 antag; HEK293-CNG parental cells, cAMP membrane potential fluorescence; normalised: DMSO wells 0%, forskolin wells 100%; activation, % at 3 µM; actives 10% (n = 1,600); in the data active = activation above about 1.3%
Gal4-VP16 ctr – Gal4-VP16 luciferase reporter inhibitors, counter-screen for COUP-TFII antagonist project, cell-based, luminescence, HEK293 | shares compounds with NR2F2 inh | inhibition, % at 8.5 µM | actives 25% (n = 2,500) | AID 687007, 2013; in the data active = inhibition above about 13%
COUP-TFII conf – NR2F2 transcriptional activity inhibitors, confirmation, cell-based, luciferase reporter, HEK293, triplicate; shares compounds with NR2F2 inh; HEK293 NGFI-A luciferase reporter, luminescence; inhibition, % at 8.5 µM; actives 45% (n = 2,500);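 active = mean inhibition over three repeats above a set limit taken from the earlier primary screen, cut at about 38% in these data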
Each line names hits and unclear results; the compound was inactive in the other large screens (follow-up assays come after a bar, where shown). This is a sample that favours compounds with a hit; in the whole collection about 1.1% have one here.

CS(=O)(=O)c1ccc(S(=O)(=O)N2CCN(C(=O)C(O)c3ccccc3)CC2)cc1 (stereo not drawn)	none (no result: SRC1 inh, NCOA3 inh)
Cc1cc(C2=NNC(=NC3CCCCC3)SC2)c(C)n1-c1c(C)n(C)n(-c2ccccc2)c1=O	none
COC(=O)[C@H](CC(C)C)N(CCc1cn(Cc2ccccc2)nn1)S(=O)(=O)c1ccccc1Br	none (no result: NR5A2 inv ag, SRC1 inh, GalR3 antag, NCOA3 inh)
Cn1nc(CC(=O)Nc2ccc3c(c2)OCCO3)c2ccccc2c1=O	GalR3 antag 100.0, NR2F2 inh 68.2 | GalR3 conf 105.7 | CNG parental inactive | Gal4-VP16 ctr inactive | COUP-TFII conf 53.2
Cc1nn(C)cc1CNC(=O)c1cc2n(n1)C(C(F)(F)F)CC(c1cccs1)N2 (stereo not drawn)	none
CCCCCCCn1c2c(c(=N)c3ccccc31)CCC2	NR5A2 inv ag 79, GalR3 antag 42, NCOA3 inh 64, NR2F2 inh 74 | GalR3 conf 58 | CNG parental 7.3 | Gal4-VP16 ctr 25 | COUP-TFII conf 75
CCn1nc(C)c(CNC(=O)c2ccc(OC3CCN(Cc4ccccn4)CC3)cc2)c1C	GalR3 antag 97.2, NR2F2 inh 58.1 | GalR3 conf 103.2 | CNG parental inactive | Gal4-VP16 ctr 16.4 | COUP-TFII conf 65.6
O=C(CC1CCCC1)N[C@H](C(=O)N1CCC[C@H]1C(=O)NC1CCCC1)c1ccccc1	none (no result: NR5A2 inv ag, SRC1 inh, NCOA3 inh)
Cc1ncoc1C(=O)NC1CCCc2c1cnn2-c1ccc(C(C)(C)C)cc1 (stereo not drawn)	GalR3 antag 102, NR2F2 inh 60 | GalR3 conf 111 | CNG parental inactive | Gal4-VP16 ctr inactive | COUP-TFII conf 65
Cc1cc(C)n(-c2ccc(C(=O)Nc3ccc(S(=O)(=O)NCc4ccco4)cc3)cc2)n1	GalR3 antag 71, NR2F2 inh 75 | GalR3 conf 61 | CNG parental inactive | Gal4-VP16 ctr 24 | COUP-TFII conf 71
O=C(Nc1ccc2nc3n(c(=O)c2c1)CCCCC3)c1c(F)ccc([N+](=O)[O-])c1F	NCOA2 inhibitor 71.3, NR2F2 inh 42.7 | Gal4-VP16 ctr 60.2 | COUP-TFII conf 78.7
COc1cc(CSc2nc(-c3ccccc3)cc(=O)[nH]2)cc(OC)c1	none (no result: GalR3 antag, NCOA2 inhibitor, NR2F2 inh)
C[C@@H]1CN([C@@H](C)CO)C(=O)CCCn2nncc2CO[C@H]1CN(C)S(=O)(=O)c1ccc(-c2ccccc2)cc1	GalR3 antag 13.0 | GalR3 conf 45.4 | CNG parental inactive
COc1cc(C=CC(=O)c2ccccc2)cc(OC)c1OC	none
Cn1nc(C(C)(C)C)cc1C(=O)NCc1ccc2c(c1)OCO2	GalR3 antag 105.3, NR2F2 inh 59.9 | GalR3 conf 107.8 | CNG parental inactive | Gal4-VP16 ctr inactive | COUP-TFII conf 50.2
CN(C)C(CNC(=O)c1ccc(Cl)c(S(=O)(=O)N2CCCCCC2)c1)c1ccccc1 (stereo not drawn)	GalR3 antag 71, NR2F2 inh 63 | GalR3 conf 88 | CNG parental 1.3 | Gal4-VP16 ctr inactive | COUP-TFII conf inactive
COn1c(SCc2cccnc2)nc2ccccc2c1=O	none (no result: GalR3 antag) | GalR3 conf inactive | CNG parental inactive
COC(=O)[C@]12CCCCC=C1N(Cc1cccc3ccccc13)C(=O)[C@H](CC(=O)NCc1ccc(OC)c(OC)c1)C2	GalR3 antag 14.1, NR2F2 inh 97.0 (no result: SRC1 inh, NCOA3 inh) | GalR3 conf 75.8 | CNG parental inactive | Gal4-VP16 ctr inactive | COUP-TFII conf 57.6
COc1ccc(CCNc2ncnc3sccc23)cc1OC	GalR3 antag 73.0, NR2F2 inh 74.4 | GalR3 conf 129.1 | CNG parental inactive | Gal4-VP16 ctr inactive | COUP-TFII conf 76.9
COc1ccc(C(=O)Nc2nc3ccccc3[nH]2)cc1	none
Cc1c(C(=O)NCc2ccc(C(C)C)cc2)sc(=O)n1Cc1ccc(S(=O)(=O)N(C)C)cc1	GalR3 antag 37.4, NR2F2 inh 67.8 | GalR3 conf 28.4 | CNG parental inactive | Gal4-VP16 ctr inactive | COUP-TFII conf 64.0
C[C@@H](N)C(=O)Nc1ccc(Cl)cc1C(=O)c1ccc[nH]1	none (no result: NR5A2 inv ag, SRC1 inh, GalR3 antag, NCOA3 inh, NCOA2 inhibitor)
Cn1cc(CNCc2ccc(OC(F)(F)F)cc2)c(-c2ccc3c(c2)OCCO3)n1	GalR3 antag 35.4, NR2F2 inh 48.1 | GalR3 conf 91.9 | CNG parental 1.7 | Gal4-VP16 ctr inactive | COUP-TFII conf 39.7
CC1=C/C(=N\OS(=O)(=O)c2ccccc2)C(C)=CC1=O	none (no result: GalR3 antag, NCOA2 inhibitor, NR2F2 inh)
CN(C)c1ccc(Cc2ccc(N(C)C)cc2)cc1	none
Cc1sc2nc(SC3CCOC3=O)n(Cc3ccccc3)c(=O)c2c1C (stereo not drawn)	none
COc1ccc(OC)c(C2=NOC(C(=O)NCC3CCCO3)C2)c1 (stereo not drawn)	none (no result: GalR3 antag, NCOA2 inhibitor, NR2F2 inh)
O=C(NCc1ccccc1F)c1ccc2c(c1)OCO2	none
CCCN(CCC)Cc1cc(=O)oc2ccccc12	none (no result: NR5A2 inv ag, SRC1 inh, NCOA3 inh)
CCc1cccc(OCC(=O)Nc2ccc(C)c(S(=O)(=O)N3CCCCCC3)c2)c1	GalR3 antag 87.4, NR2F2 inh 40.1 | GalR3 conf 80.1 | CNG parental inactive | Gal4-VP16 ctr inactive | COUP-TFII conf inactive
CCOc1ccc(S(=O)(=O)N2CCN(S(=O)(=O)c3ccc(C(C)=O)cc3)CC2)cc1	none
CC(C)c1ccc(NC2CCCN(C(=O)c3n[nH]c4c3CCC4)C2)cc1 (stereo not drawn)	GalR3 antag 31, NR2F2 inh 38 | GalR3 conf 36 | CNG parental inactive | Gal4-VP16 ctr inactive | COUP-TFII conf inactive
NS(=O)(=O)c1ccc(NC(=S)N2CCN(c3ccc(Cl)c(Cl)c3)CC2)cc1	GalR3 antag 20.8, NR2F2 inh 37.9 | GalR3 conf 36.7 | CNG parental inactive | Gal4-VP16 ctr 13.2 | COUP-TFII conf inactive
